# From PubChem BioAssay
# Compounds with a hit are over-represented: about 17% of the library has one in this group of screens.
# HepG2 tox: HepG2 cytotoxicity, counter-screen for TGF-b inhibitors; Potency, µM (titrated, usually from 46.1 µM), for the others: top-dose activity change, negative = cytotoxicity, actives largely listed as cytotoxic; hit rate 0.76% among 410,000; AID 588856; HepG2 CAGA-GFP viability, ATP luminescence, 18 h
#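 CellTiter-Glo luminescence gave cytotoxicity after 18 hours at 37 degrees C. The cells were HepG2 CAGA-GFP in 1% FBS DMEM, stimulated with 500 pg/mL TGF-beta after compound addition. %Activity was normalised to no-cell wells (complete cell-killing) and DMSO (no toxicity), and curves were fitted and classified.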
# HT1080-NT tox: kills 2HG-producing HT-1080-NT fibrosarcoma cells | hit rate 1.6% among 360,000 | Potency, µM (doses to about 46.1 µM), for inactives: at the top dose activity, negative = less viability, usual class: cytotoxic | HT-1080-NT fibrosarcoma viability, CellTiter-Glo ATP luminescence, 48 h | AID 686970;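 further: NT is the 2HG producing partner of a matched IDH1 knockdown line; 0% = DMSO-treated cells and -100% = media-only wells without cells; nearly all actives have a fitted effect of over 55% in size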
#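 Fibrosarcoma NT cells, 750 per well in 5% FBS RPMI, were exposed to compound for 48 hours. Viability: CellTiter-Glo luminescence.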
# HT1080 IDH1KD tx: toxicity to HT-1080 IDH1 knockdown cells (counter line); AID 686971; hit rate 2% among 360,000; HT-1080 IDH1 knockdown viability, ATP luminescence, 48 h; Potency, µM (top dose mostly 46.1 µM), without a hit: at the top dose activity, negative = toxicity, actives largely listed as cytotoxic;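 further: 0% = DMSO wells and -100% = cell-free medium wells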
#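 Viability of IDH1-knockdown HT-1080 fibrosarcoma cells was assessed by CellTiter-Glo after 48 h at 37 °C with titrated compound; concentration-effect curves were classified by fit quality and response size.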
# TGFb SMAD3 inh: TGF-b pathway inhibition | HepG2 CAGA-GFP TGF-b/SMAD3 reporter, GFP fluorescence, 18 h; TGF-beta stimulated, 500 pg/mL final | Potency, µM (titrated, usually from 46.1 µM), without a hit: top-dose activity, negative = inhibition, usual class: inhibitors | hit rate 1.2% among 410,000 | AID 588855; further: on the % scale 0 is the no-effect control and ±100 the full control effect; nearly all actives have a fitted effect of over 65% in size
#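 Per well, imaged GFP fluorescence of HEPG2 CAGA-GFP cells gives the signal; cells get compound, then TGF-beta (500 pg/mL final), 18 h at 37 degrees C; %Activity versus -TGF-beta and +DMSO controls.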
# DT40 TDP1 no CPT: qHTS for Inhibitors of human tyrosyl-DNA phosphodiesterase 1 (TDP1): qHTS in cells in absence of CPT | hit rate 15% among 420,000 | AID 686978, 2013 | DT40 Tdp1-/- hTDP1 cells, no CPT, ATP luminescence, 48 h | Potency, µM (titrated, usually from 46.2 µM), inactives show top-dose activity change, negative = growth inhibition, most hits filed as inhibitors; further: on the % scale 0 is the no-effect control and ±100 the full control effect; nearly all actives have a fitted effect of over 55% in size
#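 A cellular qHTS used chicken DT40 cells lacking endogenous Tdp1 but carrying stably transfected human TDP1. Compounds were applied without camptothecin, and cell growth kinetics were judged by ATP-dependent luminescence after ≥48 hr.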
# TDP1 cell CPT: DT40-hTDP1 cell growth loss with CPT; chicken DT40 Tdp1-/-;hTDP1 cells + 20 nM CPT, ATP luminescence, 48 h; Potency, µM (doses to about 46.2 µM), inactives show at the top dose activity change, negative = growth inhibition, usual class: inhibitors; hit rate 12% among 420,000; further: on the % scale 0 is the no-effect control and ±100 the full control effect; nearly all actives have a fitted effect of over 55% in size
#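 Chicken DT40 Tdp1-/- cells stably complemented with human TDP1 were seeded at 400 cells/well in medium containing 20 nM camptothecin, exposed to pin-transferred compounds, and grown at 37 °C for at least 48 hr. Viability was read as ATP luminescence.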
# An asterisk follows results filed as active; ? = inconclusive; / = not tested or not shown; ! = a repeat was not active; [ ] = another dose, or the depositor's remark. The call rests on the fitted dose curve; in most records, active means well fitted curve in the direction sought with a large enough effect; inconclusive means small, poorly fitted or top-dose-only effect, or another doubt; inactive means no such curve, though single readings can be large; an effect the other way counts as inactive or inconclusive. Potency means the concentration at half of the fitted maximal effect.
SMILES,HepG2 tox,HT1080-NT tox,HT1080 IDH1KD tx,TGFb SMAD3 inh,DT40 TDP1 no CPT,TDP1 cell CPT
CC(C)CN(/C=N/c1sc2c(c1C#N)CCCCC2)CC(C)C,-13%,9%,6%,-29%,15µM*,21µM*
COc1cccc(NC(=O)N(C)C[C@H]2Oc3cc(Br)ccc3S(=O)(=O)N([C@H](C)CO)C[C@H]2C)c1,-8%,-8%,0%,3%,?,?
CCN(CC)c1ccc(C(=O)NCc2ccc3c(c2)CCN3C(=O)c2ccc(F)cc2)cc1,-1%,/,/,22%,4.6µM*,5.8µM*
Cc1occc1C(=O)NCc1cccs1,24%,1%,7%,-6%,-26%,-9%
Cc1cc(C(F)F)n2nc(C(=O)Nc3sc4c(c3C(N)=O)CCC4)nc2n1,3%,21%,17%,-6%,?,?
Cc1cc2c(cc1C)C(=O)C(Br)=C(N)C2=O,-20%,-20%,-15%,-29%,16µM*,26µM*
COC(=O)c1cc(CNC(=O)c2cccc3ccccc23)cc(NC(=O)c2ccccc2OC)c1,/,/,/,/,?,10%[9.04 µM]
CN(Cc1ccccc1)S(=O)(=O)c1ccc(NC(=S)NC(=O)C(C)(C)C)cc1,-24%,-2%,1%,-20%,16µM*,21µM*
COC(=O)c1ccc(Cl)cc1NC(=O)NCCc1c(C)nn(C)c1C,-1%,/,/,16%,?,?
Cc1ccc(NC(=O)/C(=C\c2ccccc2)NC(=O)/C=C/c2ccccc2)cc1,4%,8%,19%,-8%,-2%,-10%
N#CC(C#N)=CC1=C2OC(c3ccccc3)=CC(c3ccccc3)=C2CCC1,-1%,8%,13%,23%,13µM*,26µM*
CCCn1c2ccccc2c2nnc(SC(CC)C(=O)Nc3sc4c(c3C#N)CCCC4)nc21 (stereo not drawn),-21%,18%,-1%,13%,?,?
COc1ccc([C@H]2N[C@]3(CCCN(Cc4ccc(C)cc4)C3=O)[C@H]3C(=O)N(Cc4ccccc4)C(=O)[C@@H]23)cc1,-10%,10%,-12%,3%,16µM*,?
CSc1nc(S(C)(=O)=O)nc2[nH]c(=O)[nH]c12,7%,13%,1%,0%,1%,-6%
Cc1c(O)ccc2c(CN3CCN(Cc4ccccc4)CC3)cc(=O)oc12,-6%,-7%,4%,-1%,-20%,-29%
CCO[C@H]1OC(C(=O)NCc2nc3ccccc3[nH]2)=C[C@@H](c2ccccc2)[C@@H]1CCCO,-3%,-2%,7%,1%,?,?
COc1ccc(C(=O)NCC(=O)OCC(=O)c2ccc3c(c2)NC(=O)CO3)cc1,7%,1%,0%,0%,18%,2%
CCSc1ncc(/C=N/Nc2ccccc2)n1C,2%,-24%,-27%,6%,16µM*,23µM*
Cn1cc(SCC(=O)Nc2ccc3c(c2)OCCO3)c2ccccc21,-4%,-2%,-1%,-3%,-23%,-30%
Cc1ccc(C(=O)Nc2ncc([N+](=O)[O-])s2)cc1,-70%,18µM*,23µM*,?,18µM*,23µM*
COC(=O)c1ccccc1-c1ccc(/C=N/Nc2nc(N3CCCC3)nc(N3CCCC3)n2)o1,-39%,?,?,13µM*,23µM*,?
O=C(Cn1ncc(Cl)c(Cl)c1=O)Nc1ccc2c(c1)OCO2,-39%,?,18µM*,?,3.3µM*,7.3µM*
COCCNC(=O)C1(C)CCCN(C(=O)Cc2ccc3ccccc3c2)C1 (stereo not drawn),-5%,?,18%,27%,?,?
